{"source": "PubChem BioAssay (EPA / NIEHS)", "note": "Active and inactive are the calls of the source. Rule for the calls: active = hit-call score of the fitted dose curve at least 0.9, where 1 is the maximum; inactive = score below 0.9.", "data": [{"read-out": "Ezrin (EZR), EZR (gene 7430)", "assay": "LTEA_HepaRG_EZR: Life Technologies and Expression Analysis (LTEA) Assay for Ezrin (EZR) using HepaRG (AID 2283491)", "conditions": "mRNA level, 48 h; actives raise or lower the signal", "method": "It is a marker of Cellular remodeling.Data from the assay component LTEA_HepaRG_EZR was analyzed into 1 endpoint. This assay endpoint, LTEA_HepaRG_EZR, was analyzed with bidirectional fitting relative to DMSO as the negative control and baseline of activity. Using a type of inducible reporter, measures of mRNA induction for gain or loss-of-signal activity can be used to understand regulation of transcription factor activity. To generalize the intended target to other relatable targets, this assay endpoint is annotated to the membrane protein intended target family, where the subfamily is Cellular remodeling.\nA total of 1060 chemcials from the ToxCast library were tested in eight-point concentration-response experiments. Cell culture and cytotoxicity assays were conducted at Thermo Fisher Scientific's Custom Services facility (Madison, WI). A single lot of human HepaRG cells (Thermo Fisher Scientific, Frederick, MD) was used for the cell culture experiments. 96-well format collagen type I coated plates of human HepaRG cells were prepared using established methods. Briefly, cryopreserved HepaRG cells were thawed, plated at a density of approximately 100,000 cells/well in HepaRG Thaw, Plate, and General Purpose media (HPRG770, Thermo Fisher Scientific), and incubated for 48 hours. 0.5% DMSO was selected as vehicle control to balance the requisite need of DMSO in HepaRG cultures to maintain differentiation (for example, baseline metabolism, proportions of hepatocytes vs. cholangiocytes), while enabling further hepatic receptor pathway activation (for example, PXR and CAR) in response to chemical exposure. 48 hours after plating, the culture medium was replaced with HepaRG Serum-Free Incudtion Media. Cells were exposed to each test chemical in duplicate and maintained in CO2 incubators for another 48 hours. Chemical plates were thawed to room temperature and 200x concentrations of treatment groups were prepared. 8-point conentration-reponse curves were made with the highest exposure at 100 uM, followed by half-log dilutions, all in 0.5% DMSO. Each test plate contained variouse controls, induction positive controls (1mM phenobarbital), cytotoxicity positive controls ([…] aflatoxin B1), vehicle controls (0.5% DMSO), and total lysis controls (0.5% DMSO). Cell morphology images were taken using an Essen IncuCyte FLR automated microscope, with six 96-well plates imaged in about 24 minutes. Images were captured and exported and JPEG files. Spent culture media was transfered to black-well plates for the LDH assay, and remaining media was sorted at -80 C for later use. Cells were treated with RLT buffer and frozen until shipped for gene expression analysis. Total RNA was isolated from the cell suspension in 75 uL of Buffer RLT (Qiagen, Germantown, MD 20874) by Quintiles/Expression Analysis (Durham, NC) using a custom isolation procedure. Total RNA from each plate well was transferred to a preamplification plate. Fluidigm's 96.96 Dynamic ArrayTM (Fluidigm, Amsterdam, the Netherlands) technology was used for gene expression analyses by quantitative reverse transcription polymerase chain reaction (qRT-PCR, performed by Quintiles/Expression Analysis, Durham, NC)89. Standard TaqManTM Assays (Applied Biosystems/ThermoFisher Scientific, Foster City, CA) were used to assess the expression of 93 genes selected based on their selectivity and sensitivity to important hepatic receptors known to be modulated by environmental chemicals; importance in human hepatocyte functionality; and hepatotoxicity. Three \"housekeeping\" endogenous control genes were also included and used for normalization: actin beta (ACTB), Glyceraldehyde 3 phosphate dehydrogenase (GAPDH) and RNA Polymerase II Subunit A (POLR2A). qRT-PCR was conducted according to the manufacturer's protocol.", "values": [{"smiles": "c1ccc2c(c1)oc1ccccc12", "outcome": "inactive"}, {"smiles": "c1ccc(N=Nc2ccccc2)cc1", "outcome": "inactive"}, {"smiles": "CC(C)(OOC(C)(C)c1ccccc1)c1ccccc1", "outcome": "inactive"}, {"smiles": "CCN(CC)CCO", "outcome": "inactive"}, {"smiles": "O=C(Oc1ccc(Br)cc1)N1CCN2CCC1CC2", "outcome": "inactive"}, {"smiles": "CS(=O)(=O)NC(=O)c1cc(Oc2ccc(C(F)(F)F)cc2Cl)ccc1[N+](=O)[O-]", "outcome": "inactive"}, {"smiles": "c1ccc(NNc2ccccc2)cc1", "outcome": "inactive"}, {"smiles": "COC(=O)c1ccccc1N", "outcome": "inactive"}, {"smiles": "Cc1ccc(N)c(N)c1", "outcome": "inactive"}, {"smiles": "CCCCCOC(=O)c1ccccc1C(=O)OCCCCC", "outcome": "inactive"}, {"smiles": "C[C@]12C=CC3=C4CCC(=O)C=C4CC[C@H]3[C@@H]1CC[C@@H]2O", "outcome": "inactive"}, {"smiles": "O=[N+]([O-])C(Br)(CO)CO", "outcome": "inactive"}, {"smiles": "O=C(O)C1C2CCC(O2)C1C(=O)O", "note": "(stereo not given)", "AC50": "9.92 µM (active)"}, {"smiles": "CCCCCCCCOC(=O)c1ccc(C(=O)OCCCCCCCC)c(C(=O)OCCCCCCCC)c1", "outcome": "inactive"}, {"smiles": "Nc1ccc(N=Nc2ccccc2)cc1", "outcome": "inactive"}, {"smiles": "CC(O)CCO", "note": "(stereo not given)", "outcome": "inactive"}, {"smiles": "ClC1=C(Cl)[C@]2(Cl)[C@H]3[C@H]([C@@H]4C=C[C@H]3C4)[C@@]1(Cl)C2(Cl)Cl", "outcome": "inactive"}, {"smiles": "CCCCC(CC)COC(=O)c1ccc(C(=O)OCC(CC)CCCC)c(C(=O)OCC(CC)CCCC)c1", "note": "(stereo not given)", "outcome": "inactive"}, {"smiles": "Oc1ccc2ccc3cccc4ccc1c2c34", "outcome": "inactive"}, {"smiles": "ClC1=C(Cl)C2(Cl)C3C(Cl)C=CC3C1(Cl)C2(Cl)Cl", "note": "(stereo not given)", "outcome": "inactive"}, {"smiles": "COc1cc(C=O)cc2c1[C@H](COC(N)=O)[C@]1(OC(C)=O)ON2C[C@H]2[C@@H]1N2C(C)=O", "outcome": "inactive"}, {"smiles": "CCCSC(=O)N(CCC)CCC", "outcome": "inactive"}, {"smiles": "CN(C)C(=O)Nc1ccc(Cl)cc1", "outcome": "inactive"}, {"smiles": "Cc1ccc(N=C=O)cc1N=C=O", "outcome": "inactive"}, {"smiles": "Nc1ccc(Cl)cc1N", "outcome": "inactive"}, {"smiles": "O=C(N[C@H](c1ccccc1)[C@@H]1CN2CCC1CC2)c1c(Cl)ccc(C(F)(F)F)c1Cl", "AC50": "2.42 µM (active)"}, {"smiles": "Cc1ccc([N+](=O)[O-])cc1", "outcome": "inactive"}, {"smiles": "O=[N+]([O-])c1ccc(Oc2ccc(Cl)cc2Cl)cc1", "outcome": "inactive"}, {"smiles": "CC(C)(C)OOC(C)(C)CCC(C)(C)OOC(C)(C)C", "outcome": "inactive"}, {"smiles": "Cc1cccc(N)c1N", "outcome": "inactive"}, {"smiles": "Nc1ccc(Cc2ccc(N)cc2)cc1", "outcome": "inactive"}, {"smiles": "OCCOCCO", "outcome": "inactive"}, {"smiles": "CC(C)N(Cc1ccccc1)C(=O)C(C)(C)C", "outcome": "inactive"}, {"smiles": "COP(=S)(OC)SCN1C(=O)c2ccccc2C1=O", "outcome": "inactive"}, {"smiles": "CN(C)[C@@H]1C(=O)C(C(N)=O)=C(O)[C@@]2(O)C(=O)C3=C(O)c4c(O)cccc4[C@@](C)(O)[C@H]3C[C@@H]12", "outcome": "inactive"}, {"smiles": "CCC[CH2][Sn]([Cl])([CH2]CCC)[CH2]CCC", "outcome": "inactive"}, {"smiles": "N#CC(Br)Br", "outcome": "inactive"}, {"smiles": "CC(C)COC(=O)c1ccccc1C(=O)OCC(C)C", "outcome": "inactive"}, {"smiles": "CO[C@@H]1[C@H](OC(=O)NC(=O)CCl)CC[C@]2(CO2)[C@H]1[C@@]1(C)O[C@@H]1CC=C(C)C", "outcome": "inactive"}, {"smiles": "[As]#[In]", "outcome": "inactive"}]}]}
